Out of some 75,000 compounds screened, about 20 (0.03%) were called active. The call rests on the fitted dose curve; in most records, active means well fitted inhibition curve with a large enough effect; inconclusive means small, poorly fitted or top-dose-only effect; inactive means no such curve, though single readings can be large or run the other way. Not all results are given here.

Breast cancer type 1 susceptibility protein (Homo sapiens), sequence (P38398 whole entry, looked up): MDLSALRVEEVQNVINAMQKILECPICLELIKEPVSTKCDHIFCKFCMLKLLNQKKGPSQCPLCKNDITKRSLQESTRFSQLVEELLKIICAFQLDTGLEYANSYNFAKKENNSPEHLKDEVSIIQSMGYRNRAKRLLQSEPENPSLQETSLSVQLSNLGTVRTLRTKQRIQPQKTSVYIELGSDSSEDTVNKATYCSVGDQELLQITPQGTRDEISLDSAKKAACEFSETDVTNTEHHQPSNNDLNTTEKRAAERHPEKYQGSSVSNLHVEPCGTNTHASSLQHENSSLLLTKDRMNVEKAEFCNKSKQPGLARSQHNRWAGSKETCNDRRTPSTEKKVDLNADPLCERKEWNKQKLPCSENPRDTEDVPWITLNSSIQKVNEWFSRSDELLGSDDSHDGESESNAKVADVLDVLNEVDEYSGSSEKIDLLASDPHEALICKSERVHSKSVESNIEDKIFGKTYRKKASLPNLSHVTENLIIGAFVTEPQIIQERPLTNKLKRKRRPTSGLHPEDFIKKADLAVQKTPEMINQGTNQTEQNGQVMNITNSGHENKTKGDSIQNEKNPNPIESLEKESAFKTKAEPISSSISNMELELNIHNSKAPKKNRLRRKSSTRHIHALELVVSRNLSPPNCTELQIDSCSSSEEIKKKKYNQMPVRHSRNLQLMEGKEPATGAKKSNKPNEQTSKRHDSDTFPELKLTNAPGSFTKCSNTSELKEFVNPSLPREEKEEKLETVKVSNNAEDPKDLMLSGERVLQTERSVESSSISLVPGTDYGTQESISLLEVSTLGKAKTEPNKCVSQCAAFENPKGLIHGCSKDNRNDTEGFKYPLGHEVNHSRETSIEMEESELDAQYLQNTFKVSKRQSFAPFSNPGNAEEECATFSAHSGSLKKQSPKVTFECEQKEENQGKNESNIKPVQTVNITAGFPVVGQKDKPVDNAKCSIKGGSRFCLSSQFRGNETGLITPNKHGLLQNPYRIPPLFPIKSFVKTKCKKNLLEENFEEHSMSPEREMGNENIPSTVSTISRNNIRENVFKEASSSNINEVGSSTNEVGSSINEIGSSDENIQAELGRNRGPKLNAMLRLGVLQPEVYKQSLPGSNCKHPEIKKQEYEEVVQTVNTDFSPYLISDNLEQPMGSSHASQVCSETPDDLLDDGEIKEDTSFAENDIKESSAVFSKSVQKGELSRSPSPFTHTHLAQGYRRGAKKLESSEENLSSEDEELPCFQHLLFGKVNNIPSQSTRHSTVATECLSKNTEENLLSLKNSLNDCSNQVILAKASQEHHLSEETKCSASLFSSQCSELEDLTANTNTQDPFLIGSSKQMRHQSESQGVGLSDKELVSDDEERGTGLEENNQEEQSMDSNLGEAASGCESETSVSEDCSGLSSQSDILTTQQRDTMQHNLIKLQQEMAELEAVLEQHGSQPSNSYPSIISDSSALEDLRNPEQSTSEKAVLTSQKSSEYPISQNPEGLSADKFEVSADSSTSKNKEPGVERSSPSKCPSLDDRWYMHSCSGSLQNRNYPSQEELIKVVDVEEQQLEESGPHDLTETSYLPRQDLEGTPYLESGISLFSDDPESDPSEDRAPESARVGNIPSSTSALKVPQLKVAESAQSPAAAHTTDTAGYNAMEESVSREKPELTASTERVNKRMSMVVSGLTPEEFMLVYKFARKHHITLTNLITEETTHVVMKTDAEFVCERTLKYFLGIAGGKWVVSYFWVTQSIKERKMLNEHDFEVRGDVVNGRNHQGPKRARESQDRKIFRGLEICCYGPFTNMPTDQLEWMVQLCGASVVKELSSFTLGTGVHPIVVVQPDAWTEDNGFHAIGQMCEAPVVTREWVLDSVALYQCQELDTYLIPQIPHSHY

This test addresses Breast cancer type 1 susceptibility protein (Homo sapiens) (UniProt P38398). The experiment in a line: qHTS Assay for Inhibitors of BRCT-Phosphoprotein Interaction (Red Fluorophore). The conditions noted are these: BRCT-phosphopeptide binding, red fluorescence polarization; series mostly up to 76.9 µM. The protocol: NIH Molecular Libraries Screening Centers Network [MLSCN]
NIH Chemical Genomics Center [NCGC]
PI Name: Natarajan, Amarnath; University of Texas
A complex of BRCT (C-terminal portion of BRCA1, MW ~35 kDa, His-tagged) and fluorescently labeled pBACH1 phosphorylated 10 aa peptide fragment of BACH1, a helicase implicated in DNA repair, is incubated with library members. Inhibitors of BRCT-pBACH1 binding are detected by a decrease in the fluorescence polarization (FP) of the fluorophore. In order to minimize the effect of fluorescence artifacts and to increase the overall robustness of the screen, the compound library members were incubated in separate reactions with rhodamine-labeled probe-protein complexes. Protein and labeled probes were supplied by Dr. Amarnath Natarajan, Department of Pharmacology and Toxicology, University of Texas Medical Branch Galveston, TX.
Assay Buffer: 16mM Na2HPO4, 4 mM NaH2PO4, 150 mM NaCl, 1 mM EDTA, 1 mM DTT, 0.02% NaN3, and 0.01% Tween 20 at pH 7.3.
Assay Controls: 100 nM TAMRA labeled decapeptide dispensed into columns 3 and 4 to generate negative control (full inhibition of
binding, -100 % activity). 100 nM labeled decapeptide/100 nM protein in columns 1, 2, 5 - 48. Titration of unlabeled decapeptide control (from 10 mM, then 1:2 dilution in duplicate) pin-transferred to column 2, rows 1 to 16. Column 1 is neutral.
Three uL of reagents were dispensed to 1536-well Greiner black solid-bottom plates. Compounds and controls (23 nL) were transferred via Kalypsys PinTool. The plates were incubated for 12 min at room temperature, and then read on ViewLux (Perkin-Elmer) High-throughput CCD imager using BODIPY for the rhodamine-labeled decapeptide probe polarization filter sets. During dispense, reagent bottles were kept submerged into 4 deg C water bath and all liquid lines were covered with aluminum foil to minimize probe and protein degradation. All screening operations were performed on a Kalypsys robotic system (Kalypsys, Inc., San Diego, CA) containing one RX-130 and two RX-90 anthropomorphic robotic arms. The timing and order of assay plates passing through the screening system were adjusted such that each compound library plate was assayed against the fluorescein- and rhodamine-labeled assay systems at immediately adjacent time points.
(qHTS replaces the single test concentration by a dilution series.)
Consider `Cc1ccccc1NC(=O)Cc1nnc(SCC(=O)N2CCN(c3ccccc3)CC2)n1C`, for which the activity change, negative = inhibition entry was “inactive”.
For the compound `CCCCCCC(=O)N(O)C1CC(=O)N(c2ccccc2)C1=O` (stereo not drawn), the activity change, negative = inhibition result is “inactive”.
Take `C=CCNC(=O)C12CC3CC(C1)CC(C(=O)NCC=C)(C3)C2`: the activity change, negative = inhibition entry is “inactive”.
`COC(=O)N1CCC2(CCCN(c3ccncc3)C2)CC1`: the activity change, negative = inhibition result is “inactive”.
With `O=C1NC(c2cc3c(cc2Cl)OCO3)Oc2ccccc21` (stereo not drawn), the activity change, negative = inhibition entry was “inactive”.
For the compound `COC(=O)[C@H](C)[C@H]1C[C@]1(C)[C@H](NC(=O)OCc1ccccc1)c1ccccc1`, the activity change, negative = inhibition result was “inactive”.
With `CN(c1ccccc1)c1ccc(/C=c2\s/c(=C(/C#N)C(=O)C(C)(C)C)n(Cc3ccco3)c2=O)cc1`, the activity change, negative = inhibition entry is “inactive”.
On to `Cc1cccc(NC(=O)CSC(N)=O)c1C`, for which the activity change, negative = inhibition entry is “inactive”.
Take `Cc1ccc(N)cc1-n1c(C)ccc1C`: the activity change, negative = inhibition result was “inactive”.
The value for `CCCCOc1ccc(NC(=O)CSCC(=O)OCC)cc1` was “inactive”; that for `CCOCCc1c(O)nc(SCC(=O)NCc2ccco2)[nH]c1=O` was “inactive”.
The value for `Cc1cc(NS(=O)(=O)c2ccccc2)no1` was “inactive”; that for `CCOC(=O)C1CCc2nc3ccccc3c(=O)n21` (stereo not drawn) was “inactive”; that for `Cc1ccccc1N1CCN(S(=O)(=O)C[C@@]23CC[C@H](C[C@H]2NC(=O)[C@@H](N)CCS(C)(=O)=O)C3(C)C)CC1` was “inactive”.
The value for `CC(=O)N1CCN(c2ccc(NCc3ccc(C(C)C)cc3)cc2)CC1` was “inactive”; that for `O=C(CC1(O)C(=O)N(CN2CCOCC2)c2ccccc21)c1ccccc1` (stereo not drawn) was “inactive”.
On to `O=C(CCSc1ccccc1)NCCSc1ccccn1`, for which the activity change, negative = inhibition result was “inactive”.
Regarding `Cc1cc(C)c2cc(CN(Cc3cccs3)Cc3nnnn3CC3CCCO3)c(=O)[nH]c2c1` (stereo not drawn), the activity change, negative = inhibition entry is “inactive”.
Turning to `N#CCC(=O)NC(=O)NCC1CC1`, the activity change, negative = inhibition entry was “inactive”.
Take `O=C1Nc2ccccc2C12Nc1ccccc1S2` (stereo not drawn): the activity change, negative = inhibition result was “inactive”.
The result for `Cc1nc2ccc(C(=O)N3CCSCC3)cc2s1` reads “inactive”; that for `CN1CCN(c2ncncc2-c2ccc(C(=O)N(C)C)cc2)CC1`, “inactive”; that for `CC1(C)SC2C(NC(=O)COc3ccccc3)C(=O)N2C1C(=O)O` (stereo not drawn), “inactive”.
For `CCn1cc(C(=O)N2CCN(C3CCCCC3)CC2)c2cc(OC)c(OC)cc2c1=O`, the activity change, negative = inhibition entry was “inactive”.
For the compound `CN1[C@@H]2CC[C@H]1CC(NC(=O)c1nn(C)c3ccccc13)C2` (stereo partly drawn), the activity change, negative = inhibition result is “inactive”.
Regarding `CC(C)(C)Oc1ncc(Br)c(OC(C)(C)C)n1`, the activity change, negative = inhibition entry was “inactive”.
As for `C[N+](C)(C)CCCCCNCC12CC3CC(CC(C3)C1)C2`, the activity change, negative = inhibition result was “inactive”.
`CCCC(C(=O)N1CCOCC1)N1C(=O)C2C3C=CC(C3)C2C1=O` (stereo not drawn): the activity change, negative = inhibition result was “inactive”.
In the case of `CN1CCCC(OC(=O)COc2ccc(Br)cc2)C1` (stereo not drawn), the activity change, negative = inhibition entry was “inactive”.
The result for `CCC1=C(OC(=O)N(CC)CC)N2C(=O)OC(=NCCc3c[nH]c4ccccc34)[C@]2(C)[C@H]2C1=CC[C@H]1C(=O)N(CC)C(=O)[C@H]12` reads “inactive”; that for `COC(=O)C1C(=O)c2c([nH]c(C(=O)OCCSC)c2C)CC1C` (stereo not drawn), “inactive”.
Regarding `CC(C)(C)[Si](OCC[C@@H]1C[C@@]1(C)[C@@H](NP(=O)(c1ccccc1)c1ccccc1)c1ccccc1)(c1ccccc1)c1ccccc1`, the activity change, negative = inhibition result was “inactive”.
Regarding `COc1ccc(-c2oc3cc(OC)ccc3c2C(=O)c2ccc(C#N)cc2)cc1`, the activity change, negative = inhibition result was “inactive”.
As for `CCOC(=O)c1c(C)[nH]c(C)c1C(=O)CSc1nc(N)cc(N)n1`, the activity change, negative = inhibition entry was “inactive”.
The value for `O=C1c2ccccc2C(O)N1Cc1ccccc1Cl` (stereo not drawn) was “inactive”; that for `CSc1nnc2c(n1)OC(c1ccsc1)N(C(C)=O)c1ccccc1-2` (stereo not drawn) was “inactive”.
`COC(=O)c1ccc(CSc2ccccc2C)o1`: the activity change, negative = inhibition entry is “inactive”.
For `COc1ccc(-c2nc3cnc(Oc4ccccc4)nc3n(Cc3cccs3)c2=O)cc1`, the activity change, negative = inhibition entry was “inactive”.
As for `CC1=NC2(CCCc3c2no[n+]3[O-])N(O)C1(C)C` (stereo not drawn), the activity change, negative = inhibition entry is “inactive”.
Turning to `COc1cc(C2C(C(=O)c3ccc(C)o3)=C(O)C(=O)N2Cc2cccnc2)ccc1O` (stereo not drawn), the activity change, negative = inhibition entry was “inactive”.
The result for `Cc1c(-c2nn(C)c(=O)c3ccccc23)oc2ccc(F)cc2c1=O` reads “inactive”; that for `O=C(C1CCN(CC2CCCCC2)CC1)N1CCCC1`, “inactive”; that for `COC(=O)[C@@H]1C[C@@]2(O)[C@@H](O)[C@@H](O)[C@@H](O)C[C@H]2N1Cc1ccc(C)s1`, “inactive”.
Regarding `CC(C)(C)c1ccc(C(=O)CSc2ncn[nH]2)cc1`, the activity change, negative = inhibition result was “inactive”.
The result for `C=CCSc1nnc(Cn2c(=O)sc3ccccc32)n1C` reads “inactive”; that for `CCCC(=O)Nc1ccc(Cl)c(NC(=O)c2ccc(Br)o2)c1`, “inactive”; that for `NC(=O)CSc1oc(-c2cccs2)nc1S(=O)(=O)c1ccccc1`, “inactive”.
As to `COC(=O)c1cn(C)c2ccc(S(=O)(=O)N3CC(C)CC(C)C3)cc2c1=O` (stereo not drawn), the activity change, negative = inhibition entry is “inactive”.
As to `COc1ccc(-c2nnc(SCC(=O)NC3CCCCC3)o2)cc1OC`, the activity change, negative = inhibition entry was “inactive”.
As to `Cc1ccccc1-c1nc(N(C)Cc2ccco2)c2ccccc2n1`, the activity change, negative = inhibition entry was “inactive”.
With `CC(C)OCCCNC(=O)CNC(=O)c1cccs1`, the activity change, negative = inhibition entry was “inactive”.
As to `Cc1ccc2cccc(O)c2[n+]1[O-]`, the activity change, negative = inhibition result was “inactive”.
The result for `O=C(c1ccc(=O)[nH]c1)N(Cc1ccco1)C1(C(=O)NC2CCCCC2)CCCCC1` reads “inactive”.
